The target of assay [1] is Metallo-beta-lactamase type 2 (Klebsiella pneumoniae) (UniProt C7C422). The assay can be described thus: qHTS to identify inhibitors of the New Delhi Metallo-beta-lactamase (NDM): assay validation screen against the NCATS LOPAC Collection (AID 1794843).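 Also: nitrocefin turnover by NDM-1 measured as 485 nm absorbance at plateau; series mostly up to about 38 µM.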 The method in brief:
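NDM-1 at 2 nM final in 50 mM HEPES pH 7.0, 1 uM ZnSO4, 0.01% Tween20, preincubated with LOPAC compounds pinned in DMSO; 50 uM nitrocefin (stock) added. Hydrolysis read as absorbance at 485 nm in the plateau phase.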
In general terms: In qHTS, concentration-response curves come from the screen itself.

The target of assay [2] is Glutathione peroxidase 1 (Homo sapiens) (UniProt P07203). The assay can be described thus: Primary qHTS Assay for Inhibitors of Recombinant Selenoprotein Glutathione Peroxidase 1 (GPX1) (AID 1845191). Also: nearly all actives have a fitted effect of over 65% in size. The method in brief:
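GR-coupled readout: NADPH consumption tracked by fluorescence, ex 340/em 450 nm, at t=0 and after 15 min at RT. Final mix 10 nM GPX1, 1 mM GSH, 0.5 mM CHP, 0.5 mM NADPH, 100 nM GR, 0.01% BSA, following 30 min enzyme–compound preincubation.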

Assay [3] has as its target Phospholipid hydroperoxide glutathione peroxidase GPX4 (Homo sapiens) (UniProt P36969). The assay can be described thus: Primary qHTS Assay for Inhibitors of Recombinant Selenoprotein Glutathione Peroxidase 4 (GPX4) (AID 1845192). Also: nearly all actives have a fitted effect of over 65% in size. The method in brief: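 Steps: GPX4 plus compound, 30 min RT; add GR/GSH/NADPH master mix; start with cumene hydroperoxide; read 340/450 nm fluorescence at 0 and 15 min. Finals were 200 nM GPX4, 1 mM GSH, 0.5 mM CHP, 0.5 mM NADPH, 100 nM GR.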

Results filed as inconclusive are left out. Entries that show only a call come without a potency. Active and inactive are the calls of the source. Calls follow the shape of the dose curve; as a rule, active = well fitted curve in the direction sought with a large enough effect; inconclusive = small, poorly fitted or top-dose-only effect, or another doubt; inactive = no such curve, though single readings can be large; an effect the other way counts as inactive or inconclusive.

Glutathione peroxidase 1 (Homo sapiens), sequence (P07203 whole entry, looked up): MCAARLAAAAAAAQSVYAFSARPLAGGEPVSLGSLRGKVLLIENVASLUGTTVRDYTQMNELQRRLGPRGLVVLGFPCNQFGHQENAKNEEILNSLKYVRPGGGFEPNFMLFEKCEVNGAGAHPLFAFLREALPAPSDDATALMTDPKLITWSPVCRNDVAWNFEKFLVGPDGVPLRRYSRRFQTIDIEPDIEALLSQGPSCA
Phospholipid hydroperoxide glutathione peroxidase GPX4 (Homo sapiens), sequence (P36969 whole entry, looked up): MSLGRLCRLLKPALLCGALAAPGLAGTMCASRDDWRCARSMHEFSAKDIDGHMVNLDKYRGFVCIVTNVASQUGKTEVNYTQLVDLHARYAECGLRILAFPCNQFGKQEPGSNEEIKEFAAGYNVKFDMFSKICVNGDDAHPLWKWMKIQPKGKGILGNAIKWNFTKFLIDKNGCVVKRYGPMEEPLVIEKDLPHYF
Metallo-beta-lactamase type 2 (Klebsiella pneumoniae), sequence (C7C422 whole entry, looked up): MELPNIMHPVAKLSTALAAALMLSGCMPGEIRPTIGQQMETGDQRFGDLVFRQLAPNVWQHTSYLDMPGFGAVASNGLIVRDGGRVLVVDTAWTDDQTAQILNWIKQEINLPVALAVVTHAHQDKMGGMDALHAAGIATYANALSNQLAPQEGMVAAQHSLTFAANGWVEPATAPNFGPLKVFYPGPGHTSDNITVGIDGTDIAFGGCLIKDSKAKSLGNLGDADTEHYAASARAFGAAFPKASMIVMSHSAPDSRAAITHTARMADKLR

With `CNCCc1ccc(O)c(O)c1`, the call in assay [1] was inactive. The Potency result in assay [2] and in assay [3] was “inactive” in each case.

In the case of `C[N+](C)(C)CC(=O)O`, in assay [1], the result was inactive. The Potency result in assay [2] and in assay [3] was “inactive” in each case.

For the compound `Cc1nccc2c1[nH]c1ccccc12`, in assay [1], the result was inactive. Moreover, the Potency result in assay [2] is “inactive”.

Turning to `CC(Cc1ccc(O)cc1)NCC(O)c1cc(O)cc(O)c1` (stereo not given), in assay [1], the result was inactive. Moreover, the Potency entry in assay [2] and in assay [3] was “inactive” in each case.

With `O=C(O)CC[N+](=O)[O-]`, the call in assay [1] was inactive. Moreover, the Potency result in assay [2] and in assay [3] was “inactive” throughout.

Consider `NC1CCc2cc(O)c(O)cc2C1` (stereo not given), for which the result in assay [1] was inactive. Moreover, the Potency entry in assay [2] and in assay [3] was “inactive” throughout.

Consider `CS(=N)(=O)CC[C@H](N)C(=O)O` (stereo not given in full), for which the outcome in assay [1] was inactive. The Potency result in assay [2] and in assay [3] was “inactive” each time.

For the compound `O=C1CCCN1CC#CCN1CCCC1`, in assay [1], the compound was called inactive. The Potency result in assay [2] and in assay [3] was “inactive” in each case.

For `NC(CCP(=O)(O)O)C(=O)O` (stereo not given), in assay [1], the outcome was inactive. Also, the Potency result in assay [2] is “inactive”.

As for `Clc1cnc(Oc2ccc(Oc3ncc(Cl)cc3Cl)cc2)c(Cl)c1`, in assay [1], the outcome was inactive. Besides, the Potency entry in assay [2] and in assay [3] was “inactive” throughout.

`CC(C)NC(C)Cc1ccc(I)cc1` (stereo not given): the call in assay [1] was inactive. Further, in assay [2], the Potency entry was “inactive”.

As for `NC(N)=NOCCC(N)C(=O)O` (stereo not given), the compound was called inactive in assay [1]. For the same compound, the Potency entry in assay [2] and in assay [3] was “inactive” in each case.

For `NC(=O)CN1CC(O)CC1=O` (stereo not given), the compound was classed as inactive in assay [1]. For the same compound, the Potency result in assay [2] is “inactive”.

As for `NC(=NCCC[C@H](N)C(=O)O)N[N+](=O)[O-]`, the compound was called inactive in assay [1]. For the same compound, in assay [2], the Potency result is “inactive”.

On to `CC(C)Oc1cccnc1N(C)C1CCN(Cc2ccccc2)CC1`, for which, in assay [1], the outcome was inactive. The Potency entry in assay [2] and in assay [3] was “inactive” throughout.

Take `NCc1cc(=O)[nH]o1`: in assay [1], the compound was called inactive. Besides, in assay [2], the Potency entry was “inactive”.

In the case of `CCCN(CCC)[C@@H]1CCc2ccc(O)cc2C1`, the outcome in assay [1] was inactive. In addition, the Potency result in assay [2] was “inactive”.

Take `CCCN1CCO[C@@H]2c3cc(O)ccc3OC[C@H]21`: the call in assay [1] was inactive. The Potency entry in assay [2] is “inactive”.

Consider `CCCN(CCC)C1CCc2ccc(O)cc2C1` (stereo not given), for which the call in assay [1] was inactive. Further, the Potency entry in assay [2] and in assay [3] was “inactive” throughout.

Turning to `O=C(Cc1ccc(Cl)c(Cl)c1)N1CCCCC1CN1CCCC1` (stereo not given), in assay [1], the outcome was inactive. Further, the Potency entry in assay [2] was “inactive”.

Turning to `CCCCc1ccc(C(=O)O)nc1`, the compound was called inactive in assay [1]. Further, the Potency entry in assay [2] and in assay [3] was “inactive” each time.

On to `C[N+]1(C)C2CCC1CC(OC(=O)C(CO)c1ccccc1)C2` (stereo not given), for which, in assay [1], the result was inactive. Further, the Potency entry in assay [2] is “inactive”.

Take `CN1C2CCC1CC(OC(=O)c1cc(Cl)cc(Cl)c1)C2` (stereo not given): the compound was called inactive in assay [1]. Also, the Potency entry in assay [2] and in assay [3] was “inactive” throughout.

For the compound `C[C@@H]1O[C@H](C[N+](C)(C)C)C[C@H]1O`, in assay [1], the result was inactive. Moreover, the Potency result in assay [2] was “inactive”.

Consider `C#CCOC(=O)C1=CCCN(C)C1`, for which, in assay [1], the outcome was inactive. Moreover, the Potency entry in assay [2] and in assay [3] was “inactive” throughout.

As for `Cn1cnc(CCN)c1`, in assay [1], the outcome was inactive. In addition, the Potency entry in assay [2] and in assay [3] was “inactive” throughout.

`C=CCN1CC[C@]23CCCCC2[C@H]1Cc1ccc(O)cc13` (stereo not given in full): the call in assay [1] was inactive. Besides, the Potency result in assay [2] and in assay [3] was “inactive” throughout.

Turning to `C[C@@H](N)Cc1cnc[nH]1`, in assay [1], the call was inactive. For the same compound, the Potency result in assay [2] was “inactive”.

For `CC(=O)[C@H]1CCC2C3CC[C@H]4C[C@H](O)CC[C@]4(C)C3CC[C@@]21C` (stereo not given in full), the compound was called inactive in assay [1]. Further, in assay [2], the Potency entry was “inactive”.

For `c1ccc(C2(c3ccccc3)CC2C2=NCCN2)cc1` (stereo not given), in assay [1], the compound was classed as inactive. In assay [2], the Potency entry was “inactive”.

In the case of `CCCN1CCC[C@H](c2cccc(O)c2)C1`, the compound was called inactive in assay [1]. The Potency entry in assay [2] and in assay [3] was “inactive” each time.

On to `CN[C@@H]1C[C@@H](c2ccc(Cl)c(Cl)c2)c2ccccc21`, for which, in assay [1], the compound was called inactive. In addition, the Potency result in assay [2] and in assay [3] was “inactive” throughout.

As to `NCCc1c[nH]c2ccccc12`, the result in assay [1] was inactive. In addition, the Potency result in assay [2] and in assay [3] was “inactive” throughout.

These data come from PubChem BioAssay (NCATS).
